# Measurements from article PMC7862700, “An all-to-all approach to the identification of sequence-specific readers for epigenetic DNA modifications on cytosine”.
# Columns and labels:
# Experiment in all cases: DAPPL (digital affinity profiling via proximity ligation, sequencing); 10 mM Tris-HCl pH 7.5, 50 mM NaCl, 1 mM DTT, 4% glycerol, room temperature, 30 min; GST-TFs on glutathione beads, 16-mer random dsDNA library, 0.1% formaldehyde crosslink after washing; high values mean tight binding
# Settings in all cases: protein: recombinant; tags: N-terminal GST; dsDNA, one strand shown
# [1] = biological target: T1, FLI1 (Homo sapiens, UniProt Q01543 1-452)
# T1 sequence: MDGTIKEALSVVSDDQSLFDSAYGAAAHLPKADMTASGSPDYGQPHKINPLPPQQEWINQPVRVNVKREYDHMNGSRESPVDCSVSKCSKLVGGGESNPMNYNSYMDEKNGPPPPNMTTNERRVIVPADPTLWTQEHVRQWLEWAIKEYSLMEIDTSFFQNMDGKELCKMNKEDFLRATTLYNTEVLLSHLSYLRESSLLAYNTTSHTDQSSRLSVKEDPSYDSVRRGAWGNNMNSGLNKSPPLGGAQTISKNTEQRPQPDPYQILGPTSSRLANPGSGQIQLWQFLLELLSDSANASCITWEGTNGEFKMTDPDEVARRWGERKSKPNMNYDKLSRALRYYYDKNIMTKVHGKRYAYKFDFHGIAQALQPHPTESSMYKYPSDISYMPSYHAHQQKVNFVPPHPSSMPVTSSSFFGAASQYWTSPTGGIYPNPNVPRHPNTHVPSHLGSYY
# Summary of the method: (§1)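 Each value of binding signal is a hexamer's read frequency for a factor divided by the same hexamer's frequency in the tag-only sample. Barcoded, bead-captured GST fusions of human transcription factors made in yeast were pooled with that sample and incubated with 200 nmole of a random double-stranded 16-mer DNA library in Tris/NaCl/DTT/glycerol buffer at room temperature for 30 min. Washing, 0.1% formaldehyde crosslinking, proximity ligation, PCR and Illumina NextSeq500 sequencing followed.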
# [2] = biological target: T2, ELK1 (Homo sapiens, UniProt P19419 1-428)
# T2 sequence: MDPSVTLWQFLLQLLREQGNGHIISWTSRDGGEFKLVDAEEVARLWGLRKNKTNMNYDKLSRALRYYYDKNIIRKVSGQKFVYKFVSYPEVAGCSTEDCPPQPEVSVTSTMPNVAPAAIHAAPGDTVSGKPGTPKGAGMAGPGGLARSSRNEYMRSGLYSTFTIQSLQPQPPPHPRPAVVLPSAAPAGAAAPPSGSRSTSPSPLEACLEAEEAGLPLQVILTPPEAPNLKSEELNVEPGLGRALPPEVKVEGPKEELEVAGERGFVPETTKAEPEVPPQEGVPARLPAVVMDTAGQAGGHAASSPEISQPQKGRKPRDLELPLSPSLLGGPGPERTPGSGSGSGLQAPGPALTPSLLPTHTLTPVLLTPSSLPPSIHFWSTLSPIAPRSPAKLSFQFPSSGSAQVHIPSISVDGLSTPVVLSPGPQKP
# Summary of the method: as §1
# [3] = biological target: T3, GABPA (Homo sapiens, UniProt Q06546 1-454)
# T3 sequence: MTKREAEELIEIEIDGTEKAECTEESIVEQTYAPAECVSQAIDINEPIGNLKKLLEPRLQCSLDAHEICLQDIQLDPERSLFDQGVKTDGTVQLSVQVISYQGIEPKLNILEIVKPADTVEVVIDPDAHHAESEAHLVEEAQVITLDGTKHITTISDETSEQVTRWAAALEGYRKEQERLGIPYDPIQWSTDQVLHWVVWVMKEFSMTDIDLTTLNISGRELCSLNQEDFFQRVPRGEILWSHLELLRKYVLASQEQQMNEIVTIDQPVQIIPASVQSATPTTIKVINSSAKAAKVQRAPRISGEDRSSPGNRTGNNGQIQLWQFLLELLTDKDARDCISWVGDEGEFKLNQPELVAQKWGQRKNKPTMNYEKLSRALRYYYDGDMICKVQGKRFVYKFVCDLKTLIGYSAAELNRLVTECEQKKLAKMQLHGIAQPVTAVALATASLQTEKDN
# Summary of the method: as §1
# [4] = biological target: T4, ERG (Homo sapiens, UniProt P11308 1-479)
# T4 sequence: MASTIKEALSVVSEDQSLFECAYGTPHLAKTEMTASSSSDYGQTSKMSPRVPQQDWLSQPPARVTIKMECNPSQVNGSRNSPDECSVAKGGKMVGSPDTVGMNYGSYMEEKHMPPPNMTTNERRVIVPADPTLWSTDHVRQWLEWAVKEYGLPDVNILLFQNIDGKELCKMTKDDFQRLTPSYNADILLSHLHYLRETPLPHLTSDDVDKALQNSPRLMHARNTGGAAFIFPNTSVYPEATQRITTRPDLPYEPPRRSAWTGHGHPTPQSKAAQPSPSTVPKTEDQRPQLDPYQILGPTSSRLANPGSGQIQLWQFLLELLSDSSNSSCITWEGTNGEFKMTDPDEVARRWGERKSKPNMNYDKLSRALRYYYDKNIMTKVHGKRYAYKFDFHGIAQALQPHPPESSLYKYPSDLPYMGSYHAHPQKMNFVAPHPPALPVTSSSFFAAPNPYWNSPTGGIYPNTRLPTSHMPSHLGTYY
# Summary of the method: as §1
# [5] = biological target: ELF1 (Homo sapiens, UniProt P32519 1-619)
# Summary of the method: as §1
# [6] = biological target: T5, EHF (Homo sapiens, UniProt Q9NZC4 1-300)
# T5 sequence: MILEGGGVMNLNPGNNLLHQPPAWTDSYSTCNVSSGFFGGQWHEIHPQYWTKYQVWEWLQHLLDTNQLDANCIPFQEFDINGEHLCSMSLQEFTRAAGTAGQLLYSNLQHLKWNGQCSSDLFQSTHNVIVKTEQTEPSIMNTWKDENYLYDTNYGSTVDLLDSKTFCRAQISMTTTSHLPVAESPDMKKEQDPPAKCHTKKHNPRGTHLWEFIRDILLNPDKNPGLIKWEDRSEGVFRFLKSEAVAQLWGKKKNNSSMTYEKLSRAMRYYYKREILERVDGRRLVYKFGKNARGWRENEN
# Summary of the method: as §1
# [7] = biological target: SPI1 (Homo sapiens, UniProt P17947 1-270)
# Summary of the method: as §1
# [8] = biological target: SPIB (Homo sapiens, UniProt Q01892 1-262)
# Summary of the method: as §1
# [9] = biological target: T6, ELK3 (Homo sapiens, UniProt P41970 1-407)
# T6 sequence: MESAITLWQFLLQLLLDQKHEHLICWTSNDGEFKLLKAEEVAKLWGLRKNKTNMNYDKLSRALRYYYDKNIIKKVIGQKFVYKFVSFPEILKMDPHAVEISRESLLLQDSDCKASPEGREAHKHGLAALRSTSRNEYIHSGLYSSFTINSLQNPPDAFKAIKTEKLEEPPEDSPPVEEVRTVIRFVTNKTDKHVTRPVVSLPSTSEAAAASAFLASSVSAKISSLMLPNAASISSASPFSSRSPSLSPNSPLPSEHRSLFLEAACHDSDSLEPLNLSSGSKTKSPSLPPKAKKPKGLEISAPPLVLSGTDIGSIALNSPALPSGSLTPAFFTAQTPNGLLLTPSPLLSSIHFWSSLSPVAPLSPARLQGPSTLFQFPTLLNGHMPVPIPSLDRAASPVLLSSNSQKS
# Summary of the method: as §1
# [10] = biological target: T7, FEV (Homo sapiens, UniProt Q99581 1-238)
# T7 sequence: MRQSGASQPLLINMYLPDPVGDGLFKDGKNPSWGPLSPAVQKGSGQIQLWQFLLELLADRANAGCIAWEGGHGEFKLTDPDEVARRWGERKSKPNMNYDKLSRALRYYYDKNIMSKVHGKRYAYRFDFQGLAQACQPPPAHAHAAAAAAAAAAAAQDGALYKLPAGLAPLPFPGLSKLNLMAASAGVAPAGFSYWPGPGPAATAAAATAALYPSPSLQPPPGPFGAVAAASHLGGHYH
# Summary of the method: as §1
# [11] = biological target: ETV5 (Homo sapiens, UniProt P41161 1-510)
# Summary of the method: as §1
# [12] = biological target: T8, SPIC (Homo sapiens, UniProt Q8N5J4 1-248)
# T8 sequence: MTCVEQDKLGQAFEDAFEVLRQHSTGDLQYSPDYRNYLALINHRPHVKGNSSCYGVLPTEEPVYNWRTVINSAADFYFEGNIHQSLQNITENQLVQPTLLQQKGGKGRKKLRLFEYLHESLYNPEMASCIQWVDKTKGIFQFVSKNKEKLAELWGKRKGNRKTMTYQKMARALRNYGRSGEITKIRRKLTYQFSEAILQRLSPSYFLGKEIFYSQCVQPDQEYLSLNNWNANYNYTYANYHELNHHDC
# Summary of the method: as §1
# [13] = biological target: ELF4 (Homo sapiens, UniProt Q99607 1-663)
# Summary of the method: as §1
# [14] = biological target: T9, ELK4 (Homo sapiens, UniProt P28324-2 1-405)
# T9 sequence: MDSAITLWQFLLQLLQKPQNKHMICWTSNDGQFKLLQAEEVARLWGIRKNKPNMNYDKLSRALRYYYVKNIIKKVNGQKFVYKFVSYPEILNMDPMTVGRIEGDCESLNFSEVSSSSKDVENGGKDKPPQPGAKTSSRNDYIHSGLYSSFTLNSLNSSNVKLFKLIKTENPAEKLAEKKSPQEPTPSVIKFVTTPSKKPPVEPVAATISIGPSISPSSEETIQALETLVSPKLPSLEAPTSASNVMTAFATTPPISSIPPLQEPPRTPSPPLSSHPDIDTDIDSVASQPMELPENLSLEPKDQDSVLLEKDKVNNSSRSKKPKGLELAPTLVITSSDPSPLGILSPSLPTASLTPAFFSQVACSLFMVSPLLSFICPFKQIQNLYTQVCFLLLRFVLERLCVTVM
# Summary of the method: as §1
# [15] = biological target: T10, ETV2 (Homo sapiens, UniProt O00321 1-342)
# T10 sequence: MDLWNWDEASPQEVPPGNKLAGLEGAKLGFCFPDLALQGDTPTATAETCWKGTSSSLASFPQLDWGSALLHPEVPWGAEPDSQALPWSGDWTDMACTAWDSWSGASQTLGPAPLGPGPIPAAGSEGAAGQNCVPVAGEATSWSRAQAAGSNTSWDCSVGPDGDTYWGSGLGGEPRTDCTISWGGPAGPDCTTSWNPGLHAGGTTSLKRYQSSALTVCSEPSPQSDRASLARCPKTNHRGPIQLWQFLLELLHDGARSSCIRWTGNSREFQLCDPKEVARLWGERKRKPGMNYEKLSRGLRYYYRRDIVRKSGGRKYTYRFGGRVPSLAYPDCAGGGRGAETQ
# Summary of the method: as §1
# [16] = biological target: T11, ELF3 (Homo sapiens, UniProt P78545 1-371)
# T11 sequence: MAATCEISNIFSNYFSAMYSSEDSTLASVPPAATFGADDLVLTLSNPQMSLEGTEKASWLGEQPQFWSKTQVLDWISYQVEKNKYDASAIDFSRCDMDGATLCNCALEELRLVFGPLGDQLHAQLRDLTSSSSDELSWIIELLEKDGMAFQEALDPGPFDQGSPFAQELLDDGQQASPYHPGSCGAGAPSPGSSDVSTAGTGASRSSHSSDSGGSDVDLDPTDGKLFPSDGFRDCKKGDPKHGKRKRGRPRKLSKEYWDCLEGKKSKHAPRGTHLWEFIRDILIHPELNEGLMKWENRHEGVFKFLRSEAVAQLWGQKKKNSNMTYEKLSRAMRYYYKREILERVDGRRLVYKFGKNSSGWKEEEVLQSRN
# Summary of the method: as §1
# [17] = biological target: ETV1 (Homo sapiens, UniProt P50549 1-477)
# Summary of the method: as §1
# Chain of SPIB (Q01892 whole entry): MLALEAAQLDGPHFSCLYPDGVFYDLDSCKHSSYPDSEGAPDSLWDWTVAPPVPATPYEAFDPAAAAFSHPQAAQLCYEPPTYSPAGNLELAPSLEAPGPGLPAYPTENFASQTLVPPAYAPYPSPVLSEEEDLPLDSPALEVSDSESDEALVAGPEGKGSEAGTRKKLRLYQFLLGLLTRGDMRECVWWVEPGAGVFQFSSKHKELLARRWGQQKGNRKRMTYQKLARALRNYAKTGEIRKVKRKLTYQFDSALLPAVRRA
# Chain of ELF1 (P32519 whole entry): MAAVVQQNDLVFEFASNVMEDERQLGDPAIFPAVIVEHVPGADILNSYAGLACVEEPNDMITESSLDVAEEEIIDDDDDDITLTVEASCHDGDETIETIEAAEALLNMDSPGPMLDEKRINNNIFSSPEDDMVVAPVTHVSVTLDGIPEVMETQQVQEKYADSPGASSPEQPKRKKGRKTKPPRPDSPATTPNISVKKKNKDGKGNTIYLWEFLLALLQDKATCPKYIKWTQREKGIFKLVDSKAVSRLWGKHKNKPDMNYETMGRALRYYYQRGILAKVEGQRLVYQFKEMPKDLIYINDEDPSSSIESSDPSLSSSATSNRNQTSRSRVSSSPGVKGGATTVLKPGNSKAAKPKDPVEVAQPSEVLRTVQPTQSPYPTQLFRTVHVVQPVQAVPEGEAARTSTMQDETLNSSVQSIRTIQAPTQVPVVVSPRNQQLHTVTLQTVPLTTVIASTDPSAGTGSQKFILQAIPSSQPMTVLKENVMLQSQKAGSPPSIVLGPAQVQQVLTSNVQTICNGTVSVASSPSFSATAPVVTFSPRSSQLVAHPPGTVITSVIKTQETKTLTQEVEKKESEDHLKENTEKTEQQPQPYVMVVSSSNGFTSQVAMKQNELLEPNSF
# Chain of ETV5 (P41161 whole entry): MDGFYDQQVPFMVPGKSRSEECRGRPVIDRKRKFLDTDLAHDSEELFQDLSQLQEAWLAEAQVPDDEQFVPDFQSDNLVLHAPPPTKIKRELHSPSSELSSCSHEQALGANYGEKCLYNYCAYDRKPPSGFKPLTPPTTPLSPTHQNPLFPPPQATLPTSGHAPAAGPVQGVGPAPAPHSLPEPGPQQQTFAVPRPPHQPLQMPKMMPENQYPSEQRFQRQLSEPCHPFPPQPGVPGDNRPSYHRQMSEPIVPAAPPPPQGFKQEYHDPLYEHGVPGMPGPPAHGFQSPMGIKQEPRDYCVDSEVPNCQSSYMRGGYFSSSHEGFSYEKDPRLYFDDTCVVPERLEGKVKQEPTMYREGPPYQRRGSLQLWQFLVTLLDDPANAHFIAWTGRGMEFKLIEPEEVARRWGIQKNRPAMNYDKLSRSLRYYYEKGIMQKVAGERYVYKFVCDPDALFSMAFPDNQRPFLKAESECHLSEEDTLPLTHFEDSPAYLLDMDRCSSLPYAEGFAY
# Chain of ELF4 (Q99607 whole entry): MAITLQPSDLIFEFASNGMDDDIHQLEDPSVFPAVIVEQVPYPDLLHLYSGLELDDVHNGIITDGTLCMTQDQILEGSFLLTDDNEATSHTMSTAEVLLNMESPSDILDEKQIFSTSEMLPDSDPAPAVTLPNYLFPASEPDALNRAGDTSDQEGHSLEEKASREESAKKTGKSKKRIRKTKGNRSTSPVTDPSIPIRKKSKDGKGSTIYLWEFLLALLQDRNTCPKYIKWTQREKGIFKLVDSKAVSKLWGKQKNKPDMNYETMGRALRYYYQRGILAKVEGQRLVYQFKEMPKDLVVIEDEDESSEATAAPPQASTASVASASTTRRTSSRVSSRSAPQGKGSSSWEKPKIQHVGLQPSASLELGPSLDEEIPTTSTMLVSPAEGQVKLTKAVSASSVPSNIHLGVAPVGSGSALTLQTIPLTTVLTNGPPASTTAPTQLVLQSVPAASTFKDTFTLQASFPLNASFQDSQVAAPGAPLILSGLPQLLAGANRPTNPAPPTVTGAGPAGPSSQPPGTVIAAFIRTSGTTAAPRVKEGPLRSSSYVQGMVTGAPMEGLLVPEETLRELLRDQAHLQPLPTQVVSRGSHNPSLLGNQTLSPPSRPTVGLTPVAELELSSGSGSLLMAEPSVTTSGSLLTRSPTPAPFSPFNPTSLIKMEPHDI
# Chain of ETV1 (P50549 whole entry): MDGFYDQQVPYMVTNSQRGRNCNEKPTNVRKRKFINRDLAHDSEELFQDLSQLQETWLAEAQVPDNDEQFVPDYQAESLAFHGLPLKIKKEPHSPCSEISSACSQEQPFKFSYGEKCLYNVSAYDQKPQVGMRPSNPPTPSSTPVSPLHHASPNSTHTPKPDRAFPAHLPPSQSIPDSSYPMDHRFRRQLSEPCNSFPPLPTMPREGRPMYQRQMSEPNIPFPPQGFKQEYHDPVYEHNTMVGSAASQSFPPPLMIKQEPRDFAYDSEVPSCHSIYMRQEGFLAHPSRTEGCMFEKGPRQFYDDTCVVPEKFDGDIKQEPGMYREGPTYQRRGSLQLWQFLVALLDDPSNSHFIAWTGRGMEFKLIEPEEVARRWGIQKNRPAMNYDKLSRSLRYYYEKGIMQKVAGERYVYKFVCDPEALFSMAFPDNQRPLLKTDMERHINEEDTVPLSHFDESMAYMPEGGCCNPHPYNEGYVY
sequence,measurement,setting,value
GCATCC,binding signal,[1],"1.55 fold enrichment (6-mer frequency, TF over GST control)"
same,binding signal,[2],"1.67 fold enrichment (6-mer frequency, TF over GST control)"
same,binding signal,[3],"1.36 fold enrichment (6-mer frequency, TF over GST control)"
same,binding signal,[4],"1.68 fold enrichment (6-mer frequency, TF over GST control)"
same,binding signal,[5],"1.44 fold enrichment (6-mer frequency, TF over GST control)"
same,binding signal,[6],"1.55 fold enrichment (6-mer frequency, TF over GST control)"
same,binding signal,[7],"1.47 fold enrichment (6-mer frequency, TF over GST control)"
same,binding signal,[8],"1.6 fold enrichment (6-mer frequency, TF over GST control)"
same,binding signal,[9],"1.7 fold enrichment (6-mer frequency, TF over GST control)"
same,binding signal,[10],"1.73 fold enrichment (6-mer frequency, TF over GST control)"
same,binding signal,[11],"1.68 fold enrichment (6-mer frequency, TF over GST control)"
same,binding signal,[12],"1.53 fold enrichment (6-mer frequency, TF over GST control)"
same,binding signal,[13],"1.43 fold enrichment (6-mer frequency, TF over GST control)"
same,binding signal,[14],"1.28 fold enrichment (6-mer frequency, TF over GST control)"
same,binding signal,[15],"1.39 fold enrichment (6-mer frequency, TF over GST control)"
same,binding signal,[16],"1.53 fold enrichment (6-mer frequency, TF over GST control)"
same,binding signal,[17],"1.55 fold enrichment (6-mer frequency, TF over GST control)"
TTGCGT,binding signal,[1],"1.05 fold enrichment (6-mer frequency, TF over GST control)"
same,binding signal,[2],"1.14 fold enrichment (6-mer frequency, TF over GST control)"
same,binding signal,[3],"1.12 fold enrichment (6-mer frequency, TF over GST control)"
same,binding signal,[4],"1.03 fold enrichment (6-mer frequency, TF over GST control)"
same,binding signal,[5],"1.11 fold enrichment (6-mer frequency, TF over GST control)"
same,binding signal,[6],"1.01 fold enrichment (6-mer frequency, TF over GST control)"
same,binding signal,[7],"1.11 fold enrichment (6-mer frequency, TF over GST control)"
same,binding signal,[8],"1.11 fold enrichment (6-mer frequency, TF over GST control)"
same,binding signal,[9],"1.13 fold enrichment (6-mer frequency, TF over GST control)"
same,binding signal,[11],"1.1 fold enrichment (6-mer frequency, TF over GST control)"
same,binding signal,[12],"1.1 fold enrichment (6-mer frequency, TF over GST control)"
same,binding signal,[13],"1.08 fold enrichment (6-mer frequency, TF over GST control)"
same,binding signal,[14],"1.12 fold enrichment (6-mer frequency, TF over GST control)"
same,binding signal,[15],"1.33 fold enrichment (6-mer frequency, TF over GST control)"
same,binding signal,[16],"1.16 fold enrichment (6-mer frequency, TF over GST control)"
same,binding signal,[17],"1.12 fold enrichment (6-mer frequency, TF over GST control)"
